According to PubChem BioAssay:
A number with no mark means an inactive call. How the calls were made is not given here.

Target: Pantothenate synthetase (Mycobacterium tuberculosis (strain ATCC 25618 / H37Rv)) (UniProt P9WIL5)
Assay: Recombinant Mtb pantothenate synthetase (PanC) inhibitors, coupled enzyme, confirmatory (AID 375);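 further: 0% = full reaction with vehicle and 100% = no enzyme background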
Settings: coupled enzyme assay; at 10 µM, stronger effect = higher value

Chain of Pantothenate synthetase (Mycobacterium tuberculosis (strain ATCC 25618 / H37Rv)) (P9WIL5 whole entry, looked up): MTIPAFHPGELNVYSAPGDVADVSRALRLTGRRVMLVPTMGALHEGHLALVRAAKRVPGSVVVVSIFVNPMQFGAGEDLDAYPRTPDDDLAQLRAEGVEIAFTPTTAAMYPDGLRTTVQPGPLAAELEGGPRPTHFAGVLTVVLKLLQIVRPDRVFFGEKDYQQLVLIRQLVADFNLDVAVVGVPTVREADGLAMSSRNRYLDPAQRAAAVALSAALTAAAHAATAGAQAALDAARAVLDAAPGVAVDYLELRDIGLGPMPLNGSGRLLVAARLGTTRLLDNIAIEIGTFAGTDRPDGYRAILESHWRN

Row | Structure (SMILES) | inhibition
1 | Cc1nc2ccc(NC(=O)NCc3ccco3)cc2s1 | 0%
2 | COc1ccc(NC(=O)COc2ccccc2)c(OC)c1 | 0%
3 | O=C(CN(c1ccccc1)S(=O)(=O)c1ccccc1)N1CCN(Cc2ccc3c(c2)OCO3)CC1 | 0%
4 | COc1ccc2c(c1)[nH]c1c(=O)n(CCN(C)C)cnc12 | 0%
5 | O=C(CSc1nc2ccccc2s1)N1CCN(C(=O)c2ccco2)CC1 | 0%
6 | Cc1ccc(-c2nn(C)c(=O)c3ccccc23)cc1S(=O)(=O)N1CCOCC1 | 9%
7 | CCN1CCN(C(=O)c2ccc3c(=O)n(C4CCCC4)c(=S)[nH]c3c2)CC1 | 0%
8 | O=C(CSc1nnc(-c2ccco2)n1CC1CCCO1)N1CCCCC1 (centres undefined) | 0%
9 | COc1ccc(-c2nnc(SC(C)C(=O)Nc3nccs3)n2-c2ccccc2)cc1OC (centres undefined) | 0%
10 | Fc1ccccc1-c1nc(NCCCN2CCOCC2)c2ccccc2n1 | 0%
11 | Cn1c(SCC(=O)O)nnc1C1CCCCC1 | 1%
12 | Cc1cccc(COc2ccc(/C(O)=C3\C(=O)C(=O)N(CCN(C)C)C3c3ccncc3)cc2)c1 (centres undefined) | 13%
13 | Nn1cnnc1SCC(=O)Nc1ccc2c(c1)OCCO2 | 0%
14 | Cc1cc(C)cc(NC(=O)C2CCCN(c3nccc(C)n3)C2)c1 (centres undefined) | 0%
15 | O=C(Nc1cc(C(F)(F)F)ccc1Cl)C1CCN(c2nnc(-n3cccc3)s2)CC1 | 3%
16 | CCN1C(=O)c2ccccc2S(=O)(=O)c2ccc(C(=O)NCc3cccnc3)cc21 | 0%
17 | O=C(CSc1nnc(-c2ccc(Br)o2)n1Cc1ccccc1)c1ccccc1F | 2%
18 | COC(=O)/C=c1/s/c(=C(/C#N)C(=O)N2CCOCC2)n(-c2ccccc2)c1=O | 4%
19 | Cc1ccccc1NC(=O)CN1CCC(NC(=O)Nc2ccccc2)CC1 | 4%
20 | COc1ccc(S(=O)(=O)Nc2ccc3c(c2)OCO3)cc1Cl | 5%

Row | Structure (SMILES) | inhibition
21 | O=C(Cn1ncc2ccccc21)N1CCN(c2cccc(C(F)(F)F)c2)CC1 | 2%
22 | Brc1ccc(-c2cn3cccnc3n2)cc1 | 0%
23 | CCN(CC)S(=O)(=O)c1ccc2oc(C(=O)N3CCOCC3)c(C)c2c1 | 0%
24 | C=CCSc1nc(N)c2c(C)c(C)sc2n1 | 0%
25 | O=C(C1CCC1)N1CCc2cc(S(=O)(=O)Nc3ccc4c(c3)OCO4)ccc21 | 16%
26 | Cc1cccc(Cc2nnc(NC(=O)c3cccc(S(=O)(=O)N4CCOCC4)c3)s2)c1 | 0%
27 | Cc1cccc2cc(CN(CCCO)C(=O)Nc3ccc(Cl)cc3)c(=O)[nH]c12 | 5%
28 | COC(=O)C1=C(C)n2nnnc2NC1c1ccc(Cl)cc1 (centres undefined) | 2%
29 | COc1cc(-c2nc(-c3ccncc3)no2)cc(OC)c1OC | 2%
30 | O=C(Nc1ccc2c(c1)OCO2)C1CCCN1C(=O)Nc1ccccc1F (centres undefined) | 3%
31 | Cc1ccc(C)c(SCC(=O)Nc2nnc(-c3ccccc3)o2)c1 | 10%
32 | CN=C1CC(C)(C)CC(=O)/C1=C(/O)CCC(=O)NC | 0%
33 | COc1ccc2nc(NC(=O)C3CCCN(S(=O)(=O)c4cccc5nsnc45)C3)sc2c1 (centres undefined) | 5%
34 | CN(C)/C=c1\sc2c(C#N)cc(C(=O)c3ccc(Br)cc3)n2c1=O | 5%
35 | CCOC(=O)Nc1cc(OCC)c(NC(=O)C2CC2)cc1OCC | 0%
36 | CCn1c(SCC(=O)Nc2cccc(C)c2)nc2c(c1=O)SC(C)C2 (centres undefined) | 1%
37 | CC(CCc1ccccc1)NC(=O)C1CCN(S(=O)(=O)c2cnc[nH]2)CC1 (centres undefined) | 4%
38 | COC(=O)c1ccccc1S(=O)(=O)N(Cc1cc2cc3c(cc2[nH]c1=O)OCO3)C1CCCCC1 | 1%
39 | O=C(CSc1nnc(Cc2ccccc2)n1C1CCCCC1)N1CCOCC1 | 3%
